Pf Dd2 growth: inhibitors of Plasmodium falciparum Dd2 growth. P. falciparum Dd2 growth, SYBR Green, 72 h. Potency, µM (titrated, usually from 28.9 µM), actives largely listed as inhibitors. 120,000 tested, 4.3% active; active = well fitted inhibition curve with a large enough effect; note: nearly all actives have a fitted effect of over 65% in size
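Readout: SYBR Green fluorescence, 485 nm excitation, 535 nm emission, after ~16 h lysis at 37C. Before that, Dd2-infected red cells (2.5% hematocrit) grew 72 h with compound, 29 uM top final concentration.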
Each line names hits and unclear results; the compound was inactive in the other large screens. Shown is part of a subset that was picked to be rich in hits.

COC1C(=O)N(C2CCN(Cc3ccc(F)c(F)c3)CC2)C12CCOCC2 (centres undefined)	none
COc1ccc(-n2nc3n(c2=O)CCN([S+](=O)([O-])c2cccc(C(F)(F)F)c2)C3)cc1	none
O=C1c2c(nc(COc3ccc4c(c3)OCO4)n2Cc2ccccc2)NCCN1Cc1ccccc1	none
O=C(CCC1CCN(C(=O)CSc2ncccn2)CC1)NCC1CCCO1 (centres undefined)	none
O=c1[nH]c(N2CCOCC2)nc2c1CCN(Cc1ccc(C(F)(F)F)cc1)CC2	Pf Dd2 growth 1.3µM
COc1ccccc1NC(=O)c1c(NC(=O)c2ccccc2F)sc2c1CCC2	none
CN(CC1CCOCC1)C(=O)Nc1cc(F)cc(F)c1	none
CC(=O)N1CCC(N2C[C@@H](F)[C@@H](OCc3nc4ccccc4o3)C2)CC1	none
O=C(CNC(=O)c1cnccn1)NC1CCCc2c1[nH]c1c(Cl)cccc21 (centres undefined)	none
CC(C)c1ccc(OCC(=O)Nc2cc(-c3nc4ncccc4o3)ccc2Cl)cc1	none
Cc1ccc(-n2nc3c(N4CCC(C(=O)NCCc5ccccc5C)CC4)nnc(C)c3c2C)cc1	Pf Dd2 growth 8.9µM
Cc1cc(C)n(CCC(=O)NCC23CCCC=C2N(CC2CC2)C(=O)CC3)n1 (centres undefined)	none
COc1cccc(OCc2nc3ccccc3n2CCOc2ccccc2)c1	none
Cc1ccc(C(=O)N2CCC(N3CCCNC3=O)CC2)cc1	none
CCOC(=O)c1c(S(=O)(=O)N2CCCC(C(=O)Nc3ncccc3C)C2)c(C)n(C)c1C (centres undefined)	none
Cn1c2c(c3ccccc31)CN(C(=O)Nc1ccccc1F)CC2	Pf Dd2 growth 11µM
COC(=O)CN1C(=O)[C@@H]2C[C@@H](O)CN2C2(CN(Cc3ccccc3Cl)C2)C1=O	none
COc1ccc(C2Nc3ccccc3-c3cc(C)nn32)cc1OC (centres undefined)	none
O=C1Nc2ccccc2CC12CCN(Cc1cccnc1)C2 (centres undefined)	none
CCOC(=O)c1c(NC(=O)COc2ccc(Br)cc2)sc2c1CCCC2	none
Cn1c(CCNC(=O)C23CCCC=C2N(Cc2ccccc2)C(=O)CC3)nc2ccccc21 (centres undefined)	none
CCOC(=O)c1cccc(Nc2nc(C(=O)OCC)nc3ccccc23)c1	Pf Dd2 growth 7.9µM
O=C(c1ccc(F)cc1)N1CC[C@H]2COC(=O)N2c2cc(F)ccc2C1	none
CC(C)(C)OC(=O)N1CCC(c2c(C(=O)NC3CCN(Cc4ccccc4)CC3)cnn2-c2ccc(F)cc2F)CC1	Pf Dd2 growth 11µM
COCCN1CCCCCC(O)c2cc(C(=O)N3CCCCCC3)ccc21 (centres undefined)	none
O=C1OC[C@@H]2CCN(Cc3ccc4c(c3)OCO4)Cc3ccc(F)cc3N12	none
CCNC(=O)[C@@H]1C[C@H](n2cc(C(C)(C)NC(=O)c3ccccc3C)nn2)CN1	none
Cc1ccc(C(=O)N2CC(c3nnc(C(C)C)o3)C3(CCOCC3)C2)cc1 (centres undefined)	none
O=C(CC1COCCN1)N1CCC2(CCC(=O)N(CCc3ccccc3)C2)CC1 (centres undefined)	none
COC1CCOC2(CCN(C(=O)Nc3ccc4c(c3)OCCO4)CC2)C1 (centres undefined)	none
CCC(C)(C)C1CCc2c(sc(NC(=O)C3c4ccccc4Oc4ccccc43)c2C(N)=O)C1 (centres undefined)	none
O=c1c2c(CO)c(-c3ccc(F)cc3)nn2ccn1Cc1ccc(Br)cc1	Pf Dd2 growth 8.9µM
COCCNC(=O)[C@H]1C[C@H](Oc2cccnc2)CN1S(=O)(=O)c1ccc(OC)cc1	none
CN(Cc1noc2c1CCCC2)C(=O)Cn1cccc(C(F)(F)F)c1=O	none
CC1(C(=O)NCc2cccc(F)c2)CCCc2cnc(Nc3cccnc3)nc21 (centres undefined)	none
O=C(Nc1cccc(F)c1)N1CC(Oc2ccc(-c3nc(-c4ccccc4)no3)cc2)C1	none
Cc1ccccc1CNC(=O)C1CCN(c2nnc(C)c3c(C)n(-c4ccccc4)nc23)CC1	none
Cc1ccc2nc(-c3ccccn3)c(Nc3ccc(F)cc3)n2c1	Pf Dd2 growth 3.98µM
COc1ccc(C(=O)NC(C(=O)NCC(C)C)C2CCN(C(=O)c3ccccc3C)CC2)cc1 (centres undefined)	none
Cn1cccc1C(=O)N[C@H]1CCN2C(=O)N(c3cccc(F)c3)C(=O)[C@@H]2C1	none
COc1ccc2cc(C(=O)NCC(=O)N3CCCCCCNC(=O)CC3c3ccccc3)[nH]c2c1 (centres undefined)	Pf Dd2 growth 14µM
Cc1oc2c(c1C(=O)N1CCOCC1)CN(CCC(C)C)CC2	none
CN(C)C(=O)c1ccnc2[nH]ccc12	none
CC[C@H]1CN(C(=O)Nc2cccc(C(F)(F)F)c2)CC[C@H]1CC(=O)NCc1ccc(F)cc1	none
CC1=C[C@@H](CO)[C@H](C(C)C)C[C@H]1CC(=O)NCc1cccnc1	none
CCOc1ccccc1CN1CCN(S(=O)(=O)c2ccccc2)CC1	none
N#Cc1cccc(NC(=O)N2CCC[C@@H](O)[C@H](NC(=O)c3ccc(OCc4ccc(F)cc4)cc3)C2)c1	Pf Dd2 growth 5µM
O=C(c1ccc(Cl)cc1)N1CC2(CCN(Cc3ccc(Cl)cc3)CC2)Cc2ccccc21	Pf Dd2 growth 13µM
CCOc1ccc(S(=O)(=O)c2cn(Cc3cc(C)ccc3C)c3ccc(OCC)cc3c2=O)cc1	Pf Dd2 growth 10µM
CCCn1c2ccc(C)cc2c2nnc(SCCN3CCCCC3)nc21	Pf Dd2 growth 8.9µM
Cc1ccc(-c2ccc3nnc(CNC(=O)c4cccnc4)n3n2)cc1	none
Cc1n[nH]c(C)c1C(N)C(=O)N1CC2(C)CN(C)CC(C)(C1)C2O (centres undefined)	none
Cc1c(-c2ccccc2)c(=O)oc2ccc(OC(=O)N3CCOCC3)cc12	none
O=[N+]([O-])c1ccc(Cl)nc1N1CC2CCC(C1)N2CC(F)(F)F	none
COc1ccc(C2=NOC3(CCN(Cc4cccnc4)C3)C2)cc1 (centres undefined)	none
O=C(O)c1cccc(-c2cncc(C(=O)O)c2)c1	none
COc1ccc(C(=O)N[C@@H]2CN(C(=O)Nc3ccc(OC(F)(F)F)cc3)CCC[C@H]2O)cc1	Pf Dd2 growth 5µM
CCC1CN(C(=O)c2cnn(C)c2)CCC(=O)N1Cc1ccccc1 (centres undefined)	none
CC(C)c1nc2c(NC(=O)Nc3cccc(Cl)c3)cccn2n1	none
O=C1OC2(CN1CC1CCOCC1)CN(c1ccccc1-c1ccccc1)C2	none
COCCN1C(=O)CO[C@H]2CN(c3nccc(OC)n3)C[C@H]21	none
O=C(NCC1CN(Cc2cccnc2)CC12CN(c1ccccc1)C2)C1CC1 (centres undefined)	none
COc1cccc(C(=O)N2CCC(C(=O)Nc3cccc(Cl)c3)CC2)c1	none
COc1cccc([S+](=O)([O-])N2CCC(N3CCNC3=O)CC2)c1	none
Cc1cc(C)cc(NC(=O)C2CCCN2S(=O)(=O)c2cccc3nsnc23)c1 (centres undefined)	Pf Dd2 growth 3.2µM
O=C(Cn1cc(S(=O)(=O)c2ccc(F)cc2)c(=O)c2cc3c(cc21)OCO3)Nc1ccccc1	none
O=C(CCNc1c(-c2cccc(F)c2)nc2cnccn12)N1CCCC1	none
Cc1ccc(NC(=O)c2cc3nc(-c4ccccc4)cc(-c4ccccc4)n3n2)cc1	none
CCN(Cc1ccncc1)C(=O)c1cc(-c2cnn(CC)c2)nc2cc(C)ccc12	none
CC[C@H]1CN(C(=O)Nc2cccc(OC)c2)CC[C@H]1CC(=O)NCc1ccccc1	Pf Dd2 growth 13µM
O=C(c1cc2ccccc2[nH]1)N1CCN(c2cc(-c3ccccc3)[nH]n2)CC1	none
Cc1ccc(S(=O)(=O)N2CCCC(Cn3c(C)nc4cccnc43)C2)cc1 (centres undefined)	none
C[C@@H]1C(=O)O[C@H]2[C@H]1CC[C@@]1(C)Cc3sc(NCc4ccccc4)nc3[C@@H](C)[C@H]21	none

High-throughput results (PubChem BioAssay)
